Assay outcomes from PubChem BioAssay.
An excerpt weighted towards active compounds, which were near 1.1% of everything screened.
AGP1 TOR yeast = modulators of AGP1-GFP expression in yeast TOR pathway, primary screen, cell-based, multiplex flow cytometry, S. cerevisiae, MLPCN library; 3 h; GFP as percent of DMSO wells; 0.02% of 320,000 active; GFP response vs DMSO, % at 10 µM;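 active = GFP response relative to DMSO above a set limit, near screen average plus 3 SD, cut at about 150% in these data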;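 also: median GFP channel fluorescence of the gated AGP1 strain per well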
MEP2-GFP yeast = modulators of MEP2-GFP levels in yeast, primary screen, S. cerevisiae, multiplex flow cytometry, MLPCN library. S. cerevisiae MEP2-GFP strain, 3 h; 100% = DMSO control level. GFP response vs DMSO, % at 10 µM. 0.51% of 330,000 active. AID 2016, 2009;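 active = GFP response versus DMSO above a set limit, roughly screen mean plus 3 SD, cut at about 180% in these data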;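 also: median GFP fluorescence of the barcode-gated MEP2-GFP cells per well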
LAP4-GFP MLPCN = modulators of LAP4-GFP expression in yeast, primary screen, S. cerevisiae, multiplex flow cytometry, MLPCN library; 3 h; median GFP as percent of DMSO wells; GFP response vs DMSO, % at 10 µM; AID 2023, 2009; 0.34% of 320,000 active;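 active = GFP response vs DMSO above a set limit, about the screen mean plus 3 SD, cut at about 150% in these data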
RPL19A-GFP yeast = RPL19A-GFP expression modulators in yeast, primary screen, cell-based, S. cerevisiae, multiplex flow cytometry, MLPCN; S. cerevisiae RPL19A-GFP strain, 3 h; active compounds read low; percent response vs DMSO, % at 10 µM; 0.3% of 330,000 active;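 active = percent response vs DMSO below 50%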;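 also: median channel GFP fluorescence of the barcoded RPL19A-GFP strain; ratio of sample median GFP to plate DMSO average so 100% = DMSO; lower means less RPL19A-GFP as with rapamycin TOR inhibition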
VLA-4 inh = inhibition in human VLA-4 binding assay, primary screen, VLA-4 allosteric modulator project, MLPCN library, flow cytometry, VLA-4 expressing cells. 0.2% of 330,000 active. Integrin alpha-4 (Homo sapiens), P13612. ligand binding flow cytometry. inhibition, % (about 7 µM as worked out from the volumes in the protocol); in the data active = inhibition above about 50%
Target sequence (P13612 whole entry, looked up): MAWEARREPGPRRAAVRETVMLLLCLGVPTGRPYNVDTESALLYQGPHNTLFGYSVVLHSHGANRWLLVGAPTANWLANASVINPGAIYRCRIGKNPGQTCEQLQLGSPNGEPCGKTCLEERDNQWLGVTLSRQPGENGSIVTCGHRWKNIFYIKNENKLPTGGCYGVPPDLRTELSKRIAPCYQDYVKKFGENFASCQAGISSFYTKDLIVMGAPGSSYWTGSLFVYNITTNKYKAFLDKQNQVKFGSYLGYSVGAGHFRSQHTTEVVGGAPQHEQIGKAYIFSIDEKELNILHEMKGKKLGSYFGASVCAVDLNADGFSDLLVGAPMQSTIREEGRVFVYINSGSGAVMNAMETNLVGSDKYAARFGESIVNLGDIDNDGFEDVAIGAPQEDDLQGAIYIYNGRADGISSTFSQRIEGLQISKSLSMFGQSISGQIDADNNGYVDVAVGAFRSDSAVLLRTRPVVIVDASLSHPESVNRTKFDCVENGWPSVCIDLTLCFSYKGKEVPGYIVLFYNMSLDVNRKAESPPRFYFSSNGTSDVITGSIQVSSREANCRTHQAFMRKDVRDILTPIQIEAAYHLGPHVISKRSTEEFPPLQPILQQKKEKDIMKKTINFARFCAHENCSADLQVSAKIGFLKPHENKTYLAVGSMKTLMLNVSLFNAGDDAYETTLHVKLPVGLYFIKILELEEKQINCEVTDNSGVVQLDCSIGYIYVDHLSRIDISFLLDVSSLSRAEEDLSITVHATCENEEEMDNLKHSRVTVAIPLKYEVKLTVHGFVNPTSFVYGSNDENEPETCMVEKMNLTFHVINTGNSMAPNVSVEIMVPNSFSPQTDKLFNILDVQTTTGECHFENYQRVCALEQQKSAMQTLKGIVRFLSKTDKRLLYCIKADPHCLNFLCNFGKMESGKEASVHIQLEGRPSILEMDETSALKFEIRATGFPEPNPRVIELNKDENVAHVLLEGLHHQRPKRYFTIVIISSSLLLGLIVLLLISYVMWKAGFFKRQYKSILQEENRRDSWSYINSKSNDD
CIT2-GFP yeast = modulators of CIT2-GFP expression in yeast, primary screen, S. cerevisiae, GFP fusion, multiplex flow cytometry, MLPCN library; S. cerevisiae CIT2-GFP strain, 3 h; 100 means same as DMSO wells; GFP response vs DMSO, % at 10 µM; 0.065% of 320,000 active;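 active = GFP response relative to DMSO above a set limit, near the screen mean plus 3 SD, cut at about 150% in these data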;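 also: ratio of well median GFP fluorescence to mean of DMSO wells on the plate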
LAP4-GFP pick2 = LAP4-GFP expression modulators in yeast, confirmation, cell-based, second cherry pick, flow cytometry | shares compounds with LAP4-GFP MLPCN | S. cerevisiae LAP4-GFP strain, 3 h | GFP response vs DMSO, % at 10 µM | 20% of 590 active | AID 2621, 2010;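 active = GFP signal as percent of the solvent control above about 150%, meaning raised reporter expression, limit read from the data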;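 also: ratio of well median GFP fluorescence to plate DMSO mean so 100% = DMSO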
MEP2 cherry2 = modulators of MEP2-GFP levels in yeast, confirmation, S. cerevisiae, flow cytometry GFP, second cherry picks; AID 2622, 2010; 10% of 590 active; S. cerevisiae MEP2-GFP strain, 3 h; GFP response vs DMSO, % at 10 µM; shares compounds with LAP4-GFP MLPCN;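 active = GFP signal above 150% of the solvent control wells, that is a rise of more than half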;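 also: median channel GFP fluorescence of all gated yeast cells per well; ratio of median GFP to plate DMSO average so 100% = DMSO level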
RPL19A GFP CP2 = RPL19A-GFP modulators in TOR pathway yeast, confirmation, cell-based, S. cerevisiae, flow cytometry, second cherry pick. shares compounds with LAP4-GFP MLPCN. S. cerevisiae RPL19A-GFP strain, 3 h; active compounds read low; 100% means same as DMSO wells. GFP response vs DMSO, % at 10 µM. 3% of 590 active. AID 2623, 2010;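 active = under 65% GFP response relative to DMSO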;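 also: median GFP channel fluorescence per well over the all cells gate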
CIT2 GFP CP2 = modulators of CIT2-GFP expression in yeast, confirmation, flow cytometry, second cherry pick, single plex. shares compounds with LAP4-GFP MLPCN. S. cerevisiae CIT2-GFP strain, 3 h; DMSO control wells read 100%. GFP response vs DMSO, % at 10 µM. 8% of 590 active;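 active = GFP response vs DMSO above about 150%, limit read from the data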;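 also: median green fluorescence per well over all gated yeast cells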
AGP1-GFP pick2 = AGP1-GFP expression modulators, hit retest, confirmation, cell-based, flow cytometry, S. cerevisiae, cherry pick set 2 | shares compounds with LAP4-GFP MLPCN | S. cerevisiae AGP1-GFP strain, 3 h | percent response vs DMSO, % at 10 µM | 590 tested, under 10 active | AID 2643, 2010;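 active = over 150 percent of DMSO response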;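 also: median GFP channel fluorescence over all cells without mother daughter split; sample median GFP divided by mean DMSO control so 100% equals DMSO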
Yeast autofluor = compound autofluorescence in yeast s288c, dose response, artefact control for yeast TOR pathway GFP screen, s288c strain; shares compounds with LAP4-GFP MLPCN; S. cerevisiae s288c, 520 nm autofluorescence, flow cytometry, 3 h; active compounds read high; zero means same as solvent-only cells; fluorescence change (kMESF span) at 33 µM; 610 tested, under 10 active;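 active = fluorescence span over the dose series, or activity score, above about 33, limit read from the data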
Yeast autofl DR = autofluorescence of compounds in yeast s288c, dose response, artefact control for yeast TOR pathway GFP screen, primary hits, KU SAR, s288c parental | shares compounds with LAP4-GFP MLPCN | S. cerevisiae s288c parental, compound autofluorescence, flow cytometry, 3 h | fluorescence change (span) at 33 µM | 110 tested, under 10 active;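 active = fluorescence change span, or the activity score built from it, above 25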
TORC1 bypass gr = wild-type yeast growth inhibition sparing TORC1 bypass cells, mechanism study for yeast TOR pathway GFP screen, BY4741 wild type, TORC1 bypass strain; shares compounds with LAP4-GFP MLPCN; S. cerevisiae BY4741 spot growth rating, 48-72 h; active compounds read low; growth rating (0-3) at 30 µM; 120 tested, under 10 active; AID 504456, 2011;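 active = growth rating at most 1 for wild type yeast while the TORC1 bypass strain still grows fully, rated 3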
* = called active by the depositor; i = inactive; ? = inconclusive; nt = no result given; + = active, no number; [ ] = dose if it differs, or a comment.

SMILES	AGP1 TOR yeast	MEP2-GFP yeast	LAP4-GFP MLPCN	RPL19A-GFP yeast	VLA-4 inh	CIT2-GFP yeast	LAP4-GFP pick2	MEP2 cherry2	RPL19A GFP CP2	CIT2 GFP CP2	AGP1-GFP pick2	Yeast autofluor	others
COc1ccc([N+](=O)[O-])c(S(=O)(=O)c2ccc(Cl)cc2)n1	108.3	107.8	101.8	100.3	24.2	99.5	nt	nt	nt	nt	nt	0.72	Yeast autofl DR=0.63;TORC1 bypass gr=3
COc1ccccc1N1C(=O)CC(c2ccccc2)CC1=O	100.4	97.9	95.4	98.9	6.5	99.2	nt	nt	nt	nt	nt	nt
CCOc1ccc(Nc2nc(NC)nc(N)c2[N+](=O)[O-])cc1	nt	nt	nt	nt	nt	nt	nt	nt	nt	nt	nt	nt	Yeast autofl DR=0.05;TORC1 bypass gr=3
O=C(NCCS(=O)(=O)N1CCN(c2ccccc2F)CC1)c1cccs1	111.3	101.3	94.5	96.0	11.6	102.1	nt	nt	nt	nt	nt	nt
Oc1c(Br)cc(Br)cc1C=Nc1cccnc1	60.5	87.7	148.2	61.1	7.6	87.2	125.0	123.1	70.4	131.2	94.2	nt
COc1ccc(CNC(=O)N[C@H](C(=O)O)C(C)C)cc1OC	98.1	97.9	102.3	100.4	-5.5	101.1	nt	nt	nt	nt	nt	nt
O=C(Nc1ccc(N2CCOCC2)cc1)C1CCN(S(=O)(=O)c2ccc3c(c2)OCCO3)CC1	124.2	340.5*[may fluoresce green]	254.2*[may fluoresce green]	123.4	i	231.0*[may fluoresce green]	106.7	103.2	101.7	98.4	100.6	0.1
O=C1c2cccc3c([N+](=O)[O-])ccc(c23)C(=O)N1O	115.8	350.2*	227.9*	147.8	-159.7	273.8*	nt	nt	nt	nt	nt	20.1
Cc1ccc(NC(=O)Nc2ccc(F)c(Cl)c2)cc1	90.0	102.5	109.4	96.4	3.9	88.2	nt	nt	nt	nt	nt	nt
O=C(N/N=C/c1cc2c(cc1Br)OCO2)c1ccccn1	96.9	104.6	103.3	96.8	6.1	90.0	nt	nt	nt	nt	nt	nt
O=C(NCCO)c1c(O)c2cccc3c2n(c1=O)CC3	93.3	91.6	85.9	89.0	19.1	100.5	nt	nt	nt	nt	nt	nt
CC(=O)NN1C(=O)/C(=C/c2ccc(Br)o2)SC1=S	103.7	186.9*	119.7	105.4	-19.6	135.2	nt	nt	nt	nt	nt	10.8
CC(C)n1cc(/C=N/Nc2ccc(Cl)c(C(=O)O)c2)c2ccccc21	98.4	103.4	89.6	101.1	-0.8	102.5	nt	nt	nt	nt	nt	nt
Cc1ccc(NC(=O)CSCC(=O)NNC(=O)c2ccoc2C)cc1	104.7	104.0	104.5	98.8	-9.1	109.3	nt	nt	nt	nt	nt	nt
O=C(CSc1ccc(F)cc1)Nc1cccc(S(=O)(=O)N2CCOCC2)c1	112.2	102.2	170.2*	86.8	1.2	86.9	102.2	97.8	100.0	107.1	96.6	nt
CC(C)Oc1ccc(CNC(=O)c2ccc3nc(N4CCOCC4)sc3c2)cc1	94.3	85.2	90.0	92.2	4.3	95.9	nt	nt	nt	nt	nt	nt
Cc1ccccc1[C@]1(C)ON(c2ccccc2C(F)(F)F)C1=O	80.6	80.8	122.4	95.2	-6.6	81.4	117.3	101.5	104.4	114.2	101.6	0.4
NC(=O)C1CCN(C(=O)C(=O)c2cn(CC(=O)N3CCCC3)c3ccccc23)CC1	89.9	95.2	87.7	96.8	-13.6	90.0	nt	nt	nt	nt	nt	nt
CCCn1nc(NC(C)=O)c2cc3cccc(C)c3nc21	100.8	104.2	98.3	107.8	-4.8	99.5	nt	nt	nt	nt	nt	nt
CN(Cc1ccccc1)C(=O)CCC1CCN(C(=O)c2ccccc2C(F)(F)F)CC1	106.2	114.4	99.1	97.2	1.4	156.7*	99.0	101.5	101.3	109.7	103.5	nt
CCN1/C(=C/c2ccc3cccc(C)c3[n+]2CC)Sc2ccccc21	353.2*[may fluoresce green]	+[may fluoresce green]	+[may fluoresce green]	359.2	nt	+[may fluoresce green]	nt	nt	nt	nt	nt	nt
O=C(Nc1nccs1)c1ccc(N2CCOCC2)c([N+](=O)[O-])c1	105.8	103.5	111.3	106.2	2.0	110.2	nt	nt	nt	nt	nt	nt
O=S(=O)(c1ccccc1)N(Cc1ccccn1)Cc1ccccn1	93.7	107.1	86.5	105.5	-13.7	104.5	nt	nt	nt	nt	nt	nt
COc1ccc(C2=NOC(C(=O)NC(C)(C)C)C2)cc1 (stereo not drawn)	nt	144.9	94.5	44.0*[may fluoresce violet]	0.0	?	nt	nt	nt	nt	nt	nt
Nc1nc(Nc2ccccc2F)nc(Nc2cccc(F)c2)c1[N+](=O)[O-]	nt	nt	nt	nt	nt	nt	nt	nt	nt	nt	nt	nt	Yeast autofl DR=0.21;TORC1 bypass gr=3
O=[N+]([O-])c1c(Nc2ccc(O)cc2)cc(Cl)c2nonc12	90.0	88.3	92.0	97.1	27.3	96.2	nt	nt	nt	nt	nt	nt
